# Laboratory results as given in PubChem BioAssay AID2713 (National Center for Advancing Translational Sciences (NCATS), 2010).
# Where “and” joins values, the source holds several entries; their conditions need not be identical. Equal entries are not always repeated. Inconclusive results are not listed. Calls of active or inactive are those of the source.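 Rule for the calls: active = compounds raising survival of Huntington mutant striatal cells while barely changing normal control cells; inconclusive = compounds that make cell death worse; inactive = the rest.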
# Assay: qHTS Multiplex Assay to Identify Dual Action Probes in a Cell Model of Huntington: Cytotoxicity in HTT Striatal Cells
# Conditions: STHdhQ111/111 striatal cells, serum-free, ATP luminescence, 24 h
# Source text: NIH Chemical Genomics Center [NCGC] NIH Molecular Libraries Probe Production centers Network [MLPCN] MLPCN Grant: MH084839-01A1 Assay Submitter (PI): Wei Zheng NCGC Assay Overview: Huntington's disease is a neurodegenerative disorder caused by a trinucleotide repeat expansion in Exon 1 of the Huntingtin gene. The CAG trinucleotide encodes glutamine and polyglutamine expansions cause cell death in selective areas of the brain. Huntington polyglutamine repeats have the tendency to form aggregates which are observable in later stages of the disease. The exact nature of the aggregates, whether toxic, protective, or insignificant, is unclear. A stable PC12 cell line containing a gene fusion of Exon 1 of the Huntingtin gene linked to GFP under the control of the inducible ecdysone promoter were used as the cell-based model of Huntington Disease for high throughput screening. Exon 1 of the Huntingtin gene contained an expansion of 103 polyglutamines (Q103) which, when expressed, caused cell death and distinct, bright GFP aggregates. The amount of cell death and the size and intensity of GFP aggregates increased over time and induction level. The cell death were quantified with a measurement of ATP content in the cells. A maximal 40-50% of cell death was observed when the Huntington gene was induced in this cell line. We optimized this assay in a homogeneous 1536 well format. A quantitative high throughput screen (qHTS) was conducted on the PC12 cells which were induced to express the toxic fusion construct. Small molecules which prevented cell death were identified by using a luminescent ATP quantification method (Perkin Elmer's ATPlite). This assay examines influence on cytotoxicity induced by serum deprivation in normal and Huntington striatal cells.
# Freshlay passaged STHdhQ7/7 cells and mutant STHdhQ111/111 Huntington striatal cells were plated at a density of 20,000 cells/well in complete media and allowed to recover overnight at 33C. The next day, media was replaced with serum containing media or serum free media containing the compound. After 24 hours of incubation at 33 C, cells were assayed for ATP content using the Cell Titer-GLO ATP assay from Promega (cat # G7571). ATP/Toxicity Assay in Serum Free Media (SFM) (96 well plate format) 1. Plate 20,000 cells/well and incubate the cells in complete (w/serum) media overnight 2. Remove media, wash twice with PBS and add the SFM w/ or w/o the compound 3. Incubate at 33C; cells can be incubated at 39C for a more dramatic effect 4. ATP measurements after […] treatment, per kit protocol
structure (smiles),measurement,setting,value
Cn1nnnc1Sc1ncnc2scc(-c3ccccc3)c12,viability change,"measured here: Q7/7 cells, at 30 µM",33% and 26%
same,viability change,"measured here: Q7/7 cells, at 60 µM",21% and 15%
same,viability change,"measured here: Q111/111 cells, at 60 µM",191% and 196%
same,viability change,at 30 µM,231% (active) and 240% (active)
same,viability change,"measured here: Q7/7 cells, FBS, at 30 µM",9% and 8%
same,viability change,"measured here: Q7/7 cells, FBS, at 60 µM",7% and 5%
same,viability change,"measured here: Q111/111 cells, FBS, at 30 µM",18% and 16%
same,viability change,"measured here: Q111/111 cells, FBS, at 60 µM",9% and 8%
